The campaign covered roughly 230,000 compounds. Fewer than 10 were called active. The call rests on the fitted dose curve; in most records, active means well fitted curve in the direction sought with a large enough effect; inconclusive means small, poorly fitted or top-dose-only effect, or effect the other way, or another doubt; inactive means no such curve, though single readings can be large or run the other way. Only a sample is shown.
target: Alpha-galactosidase A (Homo sapiens) (UniProt P06280); assay: qHTS Assay for Inhibitors of Human alpha-Galactosidase at pH 4.5.;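 further: 0% = full activity with enzyme and -100% = basal without enzyme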; conditions: purified enzyme, 4-MU-alpha-Gal fluorescence; series mostly up to 105 µM; activity change, negative = inhibition: at the top concentration
Source text: NIH Chemical Genomics Center [NCGC]
NIH Molecular Libraries Probe Production centers Network [MLPCN]
Assay Submitter (PI): Wei Zheng
Alpha-galactosidase is a homodimeric glycoprotein that hydrolyzes the terminal alpha-galactosyl moieties from glycolipids and glycoproteins. Deficiency of this enzyme results in Fabry Disease with progressive accumulation of globotriaosylceramide and other glycosphingolipids in vascular endothelial cells that causes renal failure, myocardial infarction and stroke, and premature death in patients. It has been reported that the improper folding and trafficking of alpha-galactosidase resulting from the genetic mutations may account for a significant numbers of Fabry patients. […] We optimized this alpha-galactosidase assay in 1536-well plate format for identifying the novel small molecule inhibitors with the structures other than the sugar analogs in order to develop the new pharmacological chaperones. Although this assay has the same protocol as PubChem AID 992, this is a separate project and, therefore, is published as a separate assay
NCGC Assay Protocol Summary:
This is a fluorogenic enzyme assay with 4-Methylumbelliferyl alpha-D-galactopyranoside as the substrate and human […] as the enzyme preparation. Upon the hydrolysis of this fluorogenic substrate, the resulting product, […]. 4-Methyllumbelliferone, can be excited at 365 nm and emits at 440 nm. This fluorescence which can be detected by a standard fluorescence plate reader. Data were normalized to the controls for basal activity (without enzyme) and 100% activity (with enzyme). In the AC50 values were determined from concentration-response data modeled with the standard Hill equation.
Assay buffer: 50 mM citric acid (titrated with potassium phosphate to pH 4.5), 0.005% Tween-20, pH 4.5. (pH 4.5 is an optimal condition for this enzyme assay)
1536-well assay protocol for the human alpha-galactosidase:
(1) Add 2 ul/well of enzyme (12 nM final)
(2) Add 23 nL compounds in DMSO solution. The final titration was 0.7 nM to 77 uM.
(3) Add 1 ul of substrate (400 uM final)
(4) Incubate at room temperature for 20 min.
(5) Add 2 ul stop solution (1M NaOH and 1M Glycine mixture, pH 10)
(6) Detect the assay plate in a ViewLux plate reader (PerkinElmer) with Ex=365 nm and Em=440nm.
Keywords: MLSMR, MLPCN, NIH Roadmap, qHTS, NCGC, : Alpha-galactosidase, Fabry Disease, pharmacological chaperone, chaperone therapy

Chain of Alpha-galactosidase A (Homo sapiens) (P06280 whole entry, looked up): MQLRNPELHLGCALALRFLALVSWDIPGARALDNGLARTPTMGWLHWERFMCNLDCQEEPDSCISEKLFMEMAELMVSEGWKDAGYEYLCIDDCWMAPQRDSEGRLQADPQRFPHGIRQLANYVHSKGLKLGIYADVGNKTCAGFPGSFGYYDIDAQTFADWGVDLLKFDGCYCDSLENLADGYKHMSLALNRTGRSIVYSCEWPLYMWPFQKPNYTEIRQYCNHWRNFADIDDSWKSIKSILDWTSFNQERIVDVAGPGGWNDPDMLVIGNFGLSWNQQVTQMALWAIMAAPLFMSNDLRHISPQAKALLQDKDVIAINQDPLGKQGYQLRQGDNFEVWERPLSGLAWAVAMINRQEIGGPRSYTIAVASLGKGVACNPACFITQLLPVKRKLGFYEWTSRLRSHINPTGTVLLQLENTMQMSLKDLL

Structure (SMILES)	activity change, negative = inhibition
Cc1cn(C2OC[C@@H](O)[C@@H]2CO)c(=O)[nH]c1=O (some centres not stated)	-5.03% (inactive)
Brc1ccc(C2=NCCC(c3ccccc3)O2)cc1 (configuration not stated)	-0.0967% (inactive)
C[C@@H]1C(c2ccc(F)cc2)=NN(c2ccc(Br)cc2)[C@H]1C(=O)N1CCOC1=O	1.05% (inactive)
Cc1csc(SCC(=O)Nc2sccc2C#N)n1	1.25% (inactive)
COC(=O)c1ccc(S(=O)(=O)N(CCO)Cc2ccccc2)n1C	1.9% (inactive)
Nc1nc(C23CC4CC(CC(C4)C2)C3)cs1	-0.438% (inactive)
CN(CCc1cn[nH]c1)C(=O)CC1C(=O)NCCN1Cc1cccc(Oc2ccccc2)c1 (configuration not stated)	7.92% (inactive)
Cc1cc(C)nc(SC2CCCCC2NS(=O)(=O)c2ccc(Cl)cc2)n1 (configuration not stated)	-10.7% (inactive)
Cc1ccc(S(=O)(=O)N2CCC(C(=O)OCC(=O)N3CC(=O)Nc4ccccc43)CC2)cc1	-0.506% (inactive)
Cc1ccc(C2CC(c3cccc(NS(C)(=O)=O)c3)=NN2S(C)(=O)=O)cc1 (configuration not stated)	10.3% (inactive)
CCOC(=O)C1=C(C)c2ccccc2OC1(C)C(=O)OCC (configuration not stated)	-6.68% (inactive)
Cc1cccc(NC(=S)NCc2ccc3[nH]c4c(c3c2)CCCC4)c1	-1.22% (inactive)
COc1ccc(-c2c(C)cc3oc(=O)cc(-c4ccccc4)c3c2C)cc1OC	-21.7% (inactive)
OC[C@H]1O[C@@H](n2cnc3c(NC4CCCC4)ncnc32)[C@H](O)[C@H]1O	0.0639% (inactive)
COC1(C2=NCCN2)COc2ccccc2O1 (configuration not stated)	-0.194% (inactive)
COC(C)C(C(=O)OCC1=CCN2CC[C@H](O)[C@@H]12)C(C)C (some centres not stated)	-7.37% (inactive)

Structure (SMILES)	activity change, negative = inhibition
COc1ccc(-c2nc3c(c4c2C[C@H](c2ccccc2)OC4)CN(C(=O)c2ccco2)CC3)c(C)c1	9.81% (inactive)
CCn1c(SCC(=O)Nc2ccc(C)cc2)nc2nc3c(cc2c1=O)CCCC3	0.427% (inactive)
Cc1cc(N)n(-c2ccc(S(=O)(=O)N3CCCC3)cc2[N+](=O)[O-])n1	8.19% (inactive)
Cc1cc(Cl)ccc1OCc1nc(-c2ccncc2)no1	-7.26% (inactive)
CC(C)(C)NS(=O)(=O)CC12CCC(CC1=O)C2(C)C (configuration not stated)	-2.78% (inactive)
CCn1c(SCc2ccccc2)nc2c(c1=O)SCC2	-18.3% (inactive)
COc1ccc(-c2nc3c(c4c2C[C@H](c2ccccc2)OC4)CN(C(=O)C2CC2)CC3)c(C)c1	-7.05% (inactive)
C=CCN1c2ccccc2[C@]23C[C@@H](C(=O)OC)N(S(=O)(=O)c4ccc([N+](=O)[O-])cc4)C2=NC(C(=O)OC)=C(C(=O)OC)[C@H]13	-4.09% (inactive)
O=C(CSc1cccc[n+]1[O-])c1ccc(Cl)cc1	3.17% (inactive)
O=C(NCc1cccnc1)c1cnc2ccccc2n1	1.77% (inactive)
CCCCS(=O)(=O)N1C2=NC(C(=O)OC)=C(C(=O)OC)[C@@H]3N(Cc4ccccc4)c4ccccc4[C@]23C[C@H]1C(=O)OC	7.1% (inactive)
Nn1c(SCC(=O)Nc2nccs2)nncc1=O	-6.09% (inactive)
O=c1[nH]c(SCc2cccc(F)c2)nc2ccccc12	0.781% (inactive)
COc1ccc(/C=N/OCC(=O)N(Cc2ccccc2)c2ccccc2C(=O)O)cc1	-13.4% (inactive)
O=C(COc1cccc(F)c1)Oc1ccc(C(=O)c2ccccc2)cc1	1.38% (inactive)
COc1ccc(-c2nc3c(c4c2C[C@H](c2ccccc2)OC4)CN(S(=O)(=O)c2c(C)noc2C)CC3)c(C)c1	11.4% (inactive)
